G9a inh – inhibitors of human histone lysine methyltransferase G9a; Q96KQ7; G9a H3K9 monomethylation, AlphaScreen, 2 h; Potency, µM (highest dose often 102 µM), for inactives: top-dose activity, negative = inhibition, actives largely listed as inhibitors; 8.8% of 350,000 active; further: on the % scale 0 is the no-effect control and ±100 the full control effect; nearly all actives have a fitted effect of over 75% in size
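Chemiluminescent proximity detection of H3K9 monomethylation, read after 10 min bead incubation in the dark. Reaction: 20 nM G9a, 500 nM biotin-H3K9 peptide, 20 uM SAM cofactor, 2 h, room temperature, following 15 min enzyme-compound preincubation.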
HP1b binding inh – blocks HP1-beta chromodomain binding to methylated histone tails. P83916. 0.56% of 390,000 active. AlphaScreen HP1-beta / biotin-H3K9me3 peptide binding. Potency, µM (top dose mostly 114 µM), for inactives: at the top dose activity change, negative = inhibition, hits mostly inhibitors. AID 540317; further: nearly all actives have a fitted effect of over 70% in size
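AlphaScreen: HP1-beta (50 nM) preformed 30 min with biotin-H3(1-18)K9me3 peptide (50 nM) in PBS pH 7.4, 0.01% Tween-20. Compound added for 30 min at RT, then streptavidin donor/nickel chelate acceptor beads (10 ug/mL) for 30 min.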
JMJD2A Tudor – inhibitors of human JMJD2A Tudor domain. AID 504339. AlphaScreen JMJD2A-Tudor / H3K4me3 peptide binding. Potency, µM (titrated, usually from 114 µM), inactives show at the top dose activity change, negative = inhibition, hits mostly inhibitors. 4.4% of 390,000 active; further: on the % scale 0 is the no-effect control and ±100 the full control effect; nearly all actives have a fitted effect of over 50% in size
BAZ2B block – blocks human BAZ2B | Q9UIF8 | AlphaScreen BAZ2B-H3K14Ac peptide displacement | Potency, µM (titrated, usually from 114 µM), without a hit: at the highest dose activity change, negative = inhibition, usual class: inhibitors | 4.4% of 360,000 active | AID 504333; further: on the % scale 0 is the no-effect control and ±100 the full control effect; nearly all actives have a fitted effect of over 60% in size
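AlphaScreen displacement: compounds (up to 110uM) incubated 30 min at room temperature with a preformed 50 nM BAZ2B/50 nM biotinylated H3K14Ac peptide complex in PBS pH 7.4 with Tween-20. Donor and acceptor beads at 10 ug/mL final added, 20 min light-protected before reading.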
Sfp inh – inhibitors of Bacillus subtilis Sfp phosphopantetheinyl transferase; Q9F4F7; Biochemical Sfp PPTase activity, qHTS; Potency, µM, for inactives: largest response in the series, negative = inhibition, most hits filed as inhibitors; 3.5% of 310,000 active;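 further: the enzyme is Sfp with the accession as filed and its product quenches rhodamine fluorescence; 0% = enzyme reaction without inhibitor and -100% = no enzyme wells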
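Fluorescence-quenching assay: 15 nM Sfp-PPTase preincubated 15 min at room temperature with compound, then 5 uM rhodamine-CoA and 12.5 uM BHQ-2-labelled YbbR peptide added. Fluorescence (ex 525/em 598 nm) read at start and after 30 min; difference gives rate.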
* marks the source's active call; other numbers are inactive results; ? = inconclusive; . = not tested or not shown; ! = not active in a repeat; [ ] = remark or other dose. The list is not random: actives were taken first. Their share in the collection is about 12%. The call rests on the fitted dose curve; in most records, active means well fitted curve in the direction sought with a large enough effect; inconclusive means small, poorly fitted or top-dose-only effect, or another doubt; inactive means no such curve, though single readings can be large; an effect the other way counts as inactive or inconclusive. Potency means the concentration at half of the fitted maximal effect.

SMILES	G9a inh	HP1b binding inh	JMJD2A Tudor	BAZ2B block	Sfp inh
CCN(CC)C(=O)c1c(C)[nH]c(=S)c(C#N)c1-c1ccco1	3.16µM*	-16.7%	7.94µM*	-33.9%	1µM*
Nc1ncnc2c1nc(Sc1ccc(Cl)cc1)n2[C@@H]1O[C@@H]2COP(O)(=S)O[C@H]2[C@H]1O (stereo partly drawn)	.	.	.	.	1.5%
COc1cc(OC)c(OC)cc1CN1CCN(C(=O)COc2ccc3ccccc3c2)CC1	10µM*	50.1µM*	3.16µM*	44.7µM*	-21.0%
O=C(c1ccc(F)cc1)N1CCC(N2CCCCCC2)CC1	17.8µM*	?	?	50.1µM*	?
CN1C2CC(=O)CC1C(O)C2 (stereo not drawn)	.	.	.	.	15.0%
CCOc1cccc(OCC)c2c(C)[n+](CC3CCCO3)c(C)c1-2 (stereo not drawn)	?	-1.3%	35.5µM*	25.1µM*	56.2µM*
CC(C)(C)C(=O)OC1=CN(Cc2ccccc2)S(=O)(=O)c2ccccc21	22.5%[59 µM]	71.1%	13.9%	4.7%	.
CCN(CC)c1ccc(C=C2C(=O)N(C)C(=S)N(C)C2=O)o1	20µM*	-25.3%	-30.1%	?	-17.1%
Cc1c(N=Cc2c(O)n(C3CCCCC3)c(=O)[nH]c2=O)c(=O)n(-c2ccccc2)n1C	?	35.4%	-9.2%	3.8%	-10.2%
O=C(O)Cn1cc(/C=C2\C(=O)NC(=O)N(c3ccc(F)cc3)C2=O)c2ccccc21	50.1µM*	.	.	-22.9%	-4.4%
CN(C)CCc1nc2ccccc2c(=O)n1-c1ccccc1	-26.0%[12.7 µM]	.	.	12.2%	13.1%
COC(=O)N1CCN(C(=O)Cc2ccc(Cl)c(Cl)c2)C(CN2CCCC2)C1 (stereo not drawn)	35.5µM*!	.	.	-7.9%	4.5%
O=C(CCN1CCN(CCO)CC1)N1c2ccccc2Sc2ccc(C(F)(F)F)cc21	?	38.1%	56.2µM*	-12.2%	-4.0%
O=C1Nc2ccccc2Sc2ccccc21	19.9%	37.4%	-8.8%	-12.0%	-2.1%
Fc1ccc(CNCCc2c[nH]c3ccccc23)cc1	?	25.6%	?	?	1.6%
COc1cc2c3cc1Oc1cc(ccc1O)C[C@@H]1c4c(cc(OC)c(O)c4Oc4cccc(c4)C[C@H]3N(C)CC2)CC[N+]1(C)C	-0.9%[21.5 µM]	.	.	.	-17.1%
Cc1ccc(S(=O)(=O)N2CCCCC2)cc1NC(=O)CN1CC=C(c2ccccc2)CC1	-11.3%[59 µM]	4.4%	-31.1%	-4.6%	19.4%
Cc1ncsc1CCOC(=O)c1ccc([N+](=O)[O-])cc1	?	-33.2%	?	?	5.8%
O=C(COc1ccc(Cl)cc1)N1CCN(C2CCCC2)CC1	8.91µM*	?	20µM*	50.1µM*	-6.2%
CCCCCCCSc1cc(OC)c(CCNC)cc1OC	22.4µM*	?	44.7µM*	20µM*	?
CCN(CC)c1ccccc1	0.2%[0.501 µM]	62.6%	6.2%	29.8%	.
COc1ccc(CN2C(=O)NC(=O)/C(=C\c3cc(OC)c(OC)c(OC)c3)C2=O)cc1	?	-23.6%	50.1µM*	?	-8.5%
COc1cccc(CNCCc2ccc(F)cc2)c1	-19.1%	4.4%	?	39.8µM*	-8.8%
CC(C)c1ccc(N2C(=O)NC(=O)/C(=C\c3cnc(-c4ccccc4)nc3)C2=O)cc1	?	?	-12.3%[11.4 µM]	-29.5%	44.7µM*
CCOC(=O)c1ncc2[nH]c3ccc(OCc4ccccc4)cc3c2c1COC	12.5%[59 µM]	.	.	.	9.9%
SMILES	G9a inh	HP1b binding inh	JMJD2A Tudor	BAZ2B block	Sfp inh
O=C1NC(=O)N(Cc2ccccc2)C(=O)/C1=C/C=C/c1ccco1	.	-0.1%	-30.0%	35.5µM*	?
Fc1ccccc1CNCCc1c[nH]c2ccccc12	?	?	44.7µM*	56.2µM*	-11.8%
CC1(C)[C@@H](O)C[C@H]2[C@](C)(O)[C@@H]3CC[C@H]4[C@@H](O)[C@@]3(C[C@@H](O)[C@@]21O)C[C@@]4(C)O	29.0%[59 µM]	.	.	.	22.3%
CO[C@@H](C)[C@](O)(C(=O)OCC1=CCN2CC[C@@H](O)[C@H]12)C(C)C	25.3%[21.5 µM]	.	.	.	13.9%
Cc1ccc(N2C(=O)NC(=O)/C(=C\c3cc(C)n(-c4sc5c(c4C#N)CCCC5)c3C)C2=O)cc1	?	-14.1%	?	?	39.8µM*
Cc1cccc(N2C(=O)NC(=O)/C(=C\c3cnc(-c4ccccc4)nc3)C2=O)c1	7.08µM*	11.3%	?	-3.1%	?
CCC1Nc2ncnc(N3CCN(c4ccccn4)CC3)c2N(Cc2ccc(Br)cc2)C1=O (stereo not drawn)	.	1.2%	79.4µM*	.	.
O=C(Nc1ccc2nc(SCC(=O)N3CCCc4ccccc43)sc2c1)c1ccccc1F	4.8%[59 µM]	43.5%	-11.3%	-13.5%	.
CCS(=O)(=O)N1CCN(C2CCC(C)CC2)CC1 (stereo not drawn)	5.62µM*	?	6.31µM*	56.2µM*	-22.7%
Cc1cc(C(C#N)c2ccc(Cl)cc2)c(Cl)cc1NC(=O)c1cc(I)cc(I)c1O (stereo not drawn)	14.1µM*	-13.2%	50.1µM*	44.7µM*	?
O=C1NC(=S)N(c2ccc(Br)cc2)C(=O)/C1=C/N1CCN(C(=O)c2ccco2)CC1	44.7µM*	4.1%	-29.0%	-33.1%	-3.8%
COc1ccc(N2C(=O)/C(=C/c3ccc(N(C)C)o3)C(=O)NC2=S)cc1	44.7µM*	30.2%	-6.4%	?	-22.4%
O=C(Nc1cccc(F)c1)N1CC2(CCNCC2)C1	-5.8%[12.7 µM]	.	.	.	?
COc1ccccc1N1C(=O)NC(=O)/C(=C/c2ccc3c4c(cccc24)CC3)C1=O	8.91µM*	11.0%	?	?	11.2µM*
CCOC(=O)c1cccc([P+](=O)O)c1	-26.3%[59 µM]	18.3%	28.2µM*	0.2%	9.6%
CN1CC(C(=O)c2cccs2)C(c2ccc(Cl)cc2)C1 (stereo not drawn)	-34.8%	5.5%	-19.6%	-12.4%	17.2%
CN1CCN(C(=S)c2ccc([N+](=O)[O-])cc2)CC1	10µM*	?	?	7.5%	12.6µM*
Cc1ccc(S(=O)(=O)N[C@@H](CCCCN)C(=O)CCl)cc1	28.2µM*	59.1%	?	.	-23.2%
O=C1NC(=O)N(c2ccccc2)C(=O)/C1=C\c1ccc2c3c(cccc13)CC2	7.08µM*	.	.	?	39.8µM*
Cc1ccc(/C=C2\C(=O)NC(=S)N(c3ccccc3F)C2=O)s1	?	?	70.8µM*	50.1µM*	14.1µM*
Cc1ccc(N2CCN(CCc3ccccc3)CC2)cc1	?	-14.4%	?	50.1µM*	-1.2%
CN1C2CCCC1CC(=O)C2	.	.	.	.	5.2%
CN1CCCCC1c1cccnc1 (stereo not drawn)	41.0%[59 µM]	.	.	.	-19.1%
CN(C(=O)Cc1ccccc1)[C@H](CN1CCCC1)c1ccccc1	-7.6%[59 µM]	.	.	.	-9.4%
Cc1nc2cc(C(F)(F)F)ccc2n1C1CCN(Cc2nnnn2CCc2ccccc2)CC1	6.1%[59 µM]	19.1%	-21.4%	11.7%	2.3%
O=C1CCCC2[C@@H]3CCCN4CCC[C@@H](CN12)C34 (stereo partly drawn)	.	.	.	.	-12.3%

Bioassay records from PubChem BioAssay.
